Source: PubChem BioAssay
Compounds with a hit are over-represented: about 19% of the library has one in this group of screens.
TDP1 inh – qHTS Assay for Inhibitors of Tyrosyl-DNA Phosphodiesterase (TDP1). Tyrosyl-DNA phosphodiesterase 1 (Homo sapiens), Q9NUW8. recombinant TDP1, AlphaScreen DNA substrate cleavage. Potency, µM (series often up to 130 µM), for inactives: at the highest dose activity change, negative = inhibition, usual class: inhibitors. hit rate 0.28% among 350,000; note: potency is the fitted concentration of half-maximal effect; % is set by controls: 0 for no effect and ±100 for the full control effect; nearly all actives have a fitted effect of over 40% in size
Target sequence (Q9NUW8 whole entry, looked up): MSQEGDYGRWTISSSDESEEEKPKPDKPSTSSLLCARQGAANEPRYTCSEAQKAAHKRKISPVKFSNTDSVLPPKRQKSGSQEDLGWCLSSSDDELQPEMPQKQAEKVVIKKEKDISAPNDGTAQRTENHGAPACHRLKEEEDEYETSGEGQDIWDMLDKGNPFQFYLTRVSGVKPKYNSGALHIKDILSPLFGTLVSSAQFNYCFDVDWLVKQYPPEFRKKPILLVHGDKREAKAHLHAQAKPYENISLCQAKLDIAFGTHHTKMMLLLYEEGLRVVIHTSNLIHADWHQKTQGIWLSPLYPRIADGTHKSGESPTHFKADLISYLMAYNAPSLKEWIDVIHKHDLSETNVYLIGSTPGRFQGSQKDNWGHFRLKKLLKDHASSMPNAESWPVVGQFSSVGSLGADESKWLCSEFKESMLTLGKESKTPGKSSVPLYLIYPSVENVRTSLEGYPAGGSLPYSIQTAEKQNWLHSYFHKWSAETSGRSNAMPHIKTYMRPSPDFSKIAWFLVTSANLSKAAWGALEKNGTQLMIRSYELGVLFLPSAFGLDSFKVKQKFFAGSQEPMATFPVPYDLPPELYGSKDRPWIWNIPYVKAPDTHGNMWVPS
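Tdp1 1 nM final; 15 min RT w/ cpd; substrate 15 nM, 5 min; beads 10 ug/ml, 10 min; AlphaScreen read. Neg ctrl: no enzyme.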
TGFb inhibitor – qHTS for Inhibitors of TGF-b | Potency, µM (titrated, usually from 46.1 µM), for inactives: at the top dose activity, negative = inhibition, most hits filed as inhibitors | hit rate 1.2% among 410,000 | HepG2 CAGA-GFP TGF-b/SMAD3 reporter, GFP fluorescence, 18 h; TGF-beta stimulated, 500 pg/mL final | AID 588855, 2011; note: potency is the fitted concentration of half-maximal effect; % is set by controls: 0 for no effect and ±100 for the full control effect; nearly all actives have a fitted effect of over 65% in size
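Inhibition of TGF-beta-driven CAGA-GFP reporter expression in HEPG2 cells is measured by cellular GFP fluorescence after 18 h stimulation with 500 pg/mL recombinant TGF-beta in 1% FBS medium at 37 degrees C.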
HepG2 viability – qHTS for Inhibitors of TGF-b: Cytotox Counterscreen; HepG2 CAGA-GFP viability, ATP luminescence, 18 h; Potency, µM (top dose mostly 46.1 µM), for the others: at the highest dose activity change, negative = cytotoxicity, hits mostly cytotoxic; hit rate 0.76% among 410,000; AID 588856, 2011; note: potency is the fitted concentration of half-maximal effect
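HepG2 CAGA-GFP cells (1000/well, DMEM with 1% FBS) received compound, then TGF-beta at 500 pg/mL final, and were incubated 18 hours at 37 degrees C. Viability was read by CellTiter-Glo luminescence. Media-only wells were set as complete cell-killing and DMSO as no toxicity.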
TDP1 cell noCPT – qHTS for Inhibitors of human tyrosyl-DNA phosphodiesterase 1 (TDP1): qHTS in cells in absence of CPT. DT40 Tdp1-/- hTDP1 cells, no CPT, ATP luminescence, 48 h. Potency, µM (series often up to 46.2 µM), inactives show at the highest dose activity change, negative = growth inhibition, most hits filed as inhibitors. hit rate 15% among 420,000. AID 686978, 2013; note: potency is the fitted concentration of half-maximal effect; % is set by controls: 0 for no effect and ±100 for the full control effect; nearly all actives have a fitted effect of over 55% in size
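A cellular qHTS used chicken DT40 cells lacking endogenous Tdp1 but carrying stably transfected human TDP1. Compounds were applied without camptothecin, and cell growth kinetics were judged by ATP-dependent luminescence after ≥48 hr.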
IL1B secr inh – qHTS for Inhibitors of Inflammasome Signaling: IL-1-beta AlphaLISA Primary Screen | THP-1 LPS/ATP IL-1B secretion, AlphaLISA, 16 h; stronger effect = lower value | activity change, % at 57.5 µM | hit rate 4.7% among 360,000; in the data active = activity change below about -50%; inconclusive = mostly about -30% to -49%; note: % is set by controls: 0 for no effect and ±100 for the full control effect
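THP-1 cells pretreated 1 hr with compounds (up to 57.5 uM final), then stimulated with LPS (250 ng/mL final) plus ATP (1.25 mM final); secreted IL-1B measured by AlphaLISA after 16 hr, decreased signal indicating inhibition.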
TDP1 cell CPT – qHTS for Inhibitors of human tyrosyl-DNA phosphodiesterase 1 (TDP1): qHTS in cells in presence of CPT | chicken DT40 Tdp1-/-;hTDP1 cells + 20 nM CPT, ATP luminescence, 48 h | Potency, µM (series often up to 46.2 µM), inactives show at the top dose activity change, negative = growth inhibition, most hits filed as inhibitors | hit rate 12% among 420,000; note: potency is the fitted concentration of half-maximal effect; % is set by controls: 0 for no effect and ±100 for the full control effect; nearly all actives have a fitted effect of over 55% in size
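Cell growth measured by CellTiter-Glo luminescence after a minimum 48 h, 37 C compound exposure with 20 nM CPT in Tdp1-knockout DT40 cells stably expressing hTDP1, seeded 400/well; qHTS titration format.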
Active calls of the source: *; [ ] = dose if it differs, or a comment. Unless noted, calls come from the whole dose curve; as a rule, active = well fitted curve in the direction sought with a large enough effect; inconclusive = small, poorly fitted or top-dose-only effect, or another doubt; inactive = no such curve, though single readings can be large; an effect the other way counts as inactive or inconclusive.

`COc1cc(-c2csc(NC3CCCCC3)n2)cc(OC)c1OC` gave TDP1 inh 9.2%, TGFb inhibitor -4.0%, HepG2 viability -0.1%, TDP1 cell noCPT inconclusive, IL1B secr inh -79.7* and TDP1 cell CPT inconclusive.
For COC(=O)C1CCN(Cc2ccc(OCCCN3CCN(c4ccc([N+](=O)[O-])cc4)CC3)cc2)CC1 the results were TDP1 inh 5.4%, TGFb inhibitor -11.0%, HepG2 viability 8.8%, TDP1 cell noCPT 10.3µM*, IL1B secr inh 1.4 and TDP1 cell CPT 7.31µM*.
Screening Cc1csc[n+]1CC(=O)c1ccc(I)cc1 returned TGFb inhibitor -3.9%, HepG2 viability -31.1%, TDP1 cell noCPT inconclusive and TDP1 cell CPT 15.8µM*.
`CNC(=S)N/N=C/c1ccc(-c2cccc(C(=O)O)c2)o1` gave TDP1 inh -8.8%, TGFb inhibitor 18.0%, HepG2 viability 11.2µM*, TDP1 cell noCPT 8.2µM*, IL1B secr inh 19.1 and TDP1 cell CPT 9.2µM*.
For O=C(c1ccc(COc2ccc3c(c2)CCC3)o1)N1CCN(c2ccccc2)CC1 the results were TGFb inhibitor -6.3%, HepG2 viability -33.8%, TDP1 cell noCPT inconclusive, IL1B secr inh -72.5* and TDP1 cell CPT 14.6µM*.
Screening COC(=O)c1cc(S(=O)(=O)NCC2CCN(CCc3cccs3)CC2)cn1C returned TDP1 inh 0.6%, TGFb inhibitor -7.0%, HepG2 viability -9.8%, TDP1 cell noCPT 18.8%, IL1B secr inh -21.6 and TDP1 cell CPT -6.2%.
`Cc1ccc2onc(CC(=O)Nc3cc(F)ccc3F)c2c1` gave TDP1 inh 1.3%, HepG2 viability -10.3%, TDP1 cell noCPT -29.9% and TDP1 cell CPT -14.0%.
`Cc1ncc([N+](=O)[O-])n1CC(=O)Nc1ccc(Br)cc1` gave TGFb inhibitor -5.5%, HepG2 viability -3.8%, TDP1 cell noCPT -3.9%, IL1B secr inh 0.0 and TDP1 cell CPT -18.3%.
Screening COC(=O)N1CC=CC1(C)C(=O)O (configuration not stated) returned TDP1 inh 6.9%.
For O=C(CC(=O)c1ccccc1O)c1cccc(F)c1 the results were TDP1 inh 8.0%, TGFb inhibitor inconclusive, HepG2 viability -28.9%, TDP1 cell noCPT 4.11µM*, IL1B secr inh 28.3 and TDP1 cell CPT 6.51µM*.
For Cc1ccc(-n2nc3c(=O)n(CC(=O)NC(C)CCc4ccccc4)nc(C)c3c2C)cc1 (configuration not stated) the results were TDP1 inh 0.0%, TGFb inhibitor inconclusive, HepG2 viability -19.6%, TDP1 cell noCPT 23.1µM*, IL1B secr inh 19.1 and TDP1 cell CPT inconclusive.
O=C(CN1C(=O)S/C(=C\c2ccccc2)C1=O)NC1CCS(=O)(=O)C1 (configuration not stated) was read as TDP1 inh 1.8%, TGFb inhibitor 7.9%, HepG2 viability -9.8%, TDP1 cell noCPT -10.8%, IL1B secr inh -14.6 and TDP1 cell CPT -2.3%.
Screening Cc1cc2nc(NCCCO)n(CC(=O)c3cc(C(C)(C)C)c(O)c(C(C)(C)C)c3)c2cc1C returned TDP1 inh 5.5%, TGFb inhibitor inconclusive, HepG2 viability -28.4%, TDP1 cell noCPT 23.1µM*, IL1B secr inh -50.6* and TDP1 cell CPT 16.4µM*.
For COc1ccc(C2CC(C(F)(F)F)n3nc(C(=O)NCc4cn(C)nc4C)c(Cl)c3N2)cc1 (configuration not stated) the results were TDP1 inh 5.2%, TGFb inhibitor inconclusive, HepG2 viability -21.5%, TDP1 cell noCPT 10.3µM*, IL1B secr inh -20.3 and TDP1 cell CPT 13µM*.
For Cc1cccc(NC(=O)CCCn2nc(C)c3c(C)n(-c4ccccc4)nc3c2=O)c1C the results were TDP1 inh 2.8%, TGFb inhibitor -10.2%, HepG2 viability 5.0%, TDP1 cell noCPT -27.7% and TDP1 cell CPT 0.9%.
`CCCCn1c(N)c(N(CC)C(=O)C2=COCCO2)c(=O)[nH]c1=O` gave TDP1 inh -7.4%, TGFb inhibitor 3.0%, HepG2 viability 0.0%, TDP1 cell noCPT 0.4%, IL1B secr inh -1.5 and TDP1 cell CPT 0.2%.
`CCOC(=O)C1=C(C)NC2=C(C(=O)c3ccccc32)C1c1cccnc1` (configuration not stated) gave TDP1 inh 2.2%, TGFb inhibitor 0.0%, HepG2 viability -0.6%, TDP1 cell noCPT inconclusive, IL1B secr inh -9.8 and TDP1 cell CPT inconclusive.
For Cc1ccc(-n2cc(CN3CCCN(C=O)CC3)c(-c3ccc(F)cc3)n2)cc1 the results were TDP1 inh 4.9%, TGFb inhibitor -10.2%, HepG2 viability -11.1%, TDP1 cell noCPT inconclusive, IL1B secr inh inconclusive and TDP1 cell CPT inconclusive.
`CSc1ccccc1NC(=O)CN(C)Cc1c(O)ccc2ccccc12` gave TDP1 inh 3.8%, TGFb inhibitor inconclusive, HepG2 viability -34.5%, TDP1 cell noCPT 23.1µM*, IL1B secr inh -9.6 and TDP1 cell CPT inconclusive.
CC(C)=N/N=C1/NC(=O)C(c2ccccc2)S1 (configuration not stated) was read as TGFb inhibitor inconclusive, HepG2 viability -8.3%, TDP1 cell noCPT 16.4µM*, IL1B secr inh 0.0 and TDP1 cell CPT inconclusive.
Screening COc1ccc([C@H]2N[C@]3(CCCN(Cc4ccc(Br)cc4)C3=O)[C@H]3C(=O)N(Cc4ccccc4)C(=O)[C@@H]23)cc1 returned TGFb inhibitor 2.0%, HepG2 viability -4.9%, TDP1 cell noCPT 14.6µM*, IL1B secr inh -12.0 and TDP1 cell CPT inconclusive.
Screening O=C(Nc1ncc(Cc2ccccc2Cl)s1)c1ccc2c(c1)CC(c1ccccc1)OC2=O (configuration not stated) returned TDP1 inh 9.8%, TGFb inhibitor 26.2%, HepG2 viability 4.0%, TDP1 cell noCPT -27.5% and TDP1 cell CPT -21.8%.
